# Source: the supplement of paper PMC10338343
# ± gives the standard deviation.
# Test system: EfPiwi piRISC loaded with L1MC piRNA (26 nt)
# Test: pre-steady-state target cleavage rate (min^-1); auxiliary factor: 500 nM Ephydatia muelleri Gtsf1; guide: L1MC piRNA 5'p-UAACUAAAUACUAUGCAAGCUGUAGG; MIWI and MILI are mouse PIWI proteins and EfPiwi is from a freshwater sponge; tags in brackets are library labels; higher = faster piRNA-guided slicing of the target
# How it was run: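 Reactions were run for 0–8 or 0–960 min at 33 °C in HEPES–potassium acetate buffer, combining 1 nM active affinity-purified piRISC with one synthetic guide, […] transcribed, DNA-blocked target RNA library and, in some cases, 500 nM GTSF1 partner protein. Sequencing of uncleaved targets followed, with normalisation to depth and to weakly complementary targets. Three trials were pooled, k3 was capped at 0.0001 min^-1, and the pre-steady-state cleavage rate was taken from a burst-and-steady-state fit.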
row,Sequence,pre-steady-state target cleavage rate
1,UCCUGGAACAGCAUGCAUAGUAAUUAGUUA,0.0139 ± 0.0048
2,UCCUGCUACACCUUGCAUAGUUUUUAGUUA,0.00395 ± 0.002
3,UCCUGGAACAGCUUGCAAAGUAUAUAGUUA,0.00745 ± 0.0042
4,UCCUGGAACAGGUUGCAUAGUAUUUUGUUA,0.00366 ± 0.0015
5,UCCUGGUACAGCUCGCAUAGUAUUUAGUUA,0.00967 ± 0.0034
6,UCCUGGAUCAGCUAGCUUAGUAUUUAGUUA,0.00676 ± 0.0036
7,UCCUGGAUGAGGUUGCAUAGUAAUUAGUUA,0.00522 ± 0.003
8,UCCUCCUACACGAUGCAUAGUAUUUAGUUA,0.0593 ± 0.017
9,UCCUGGAACAGCUUGCAUAGUAUUUAGGUUA,0.00305 ± 0.0027
10,UCCUCCUACAGCUUGCAUAGUAGUUUAGUUA,0.0131 ± 0.0052
11,UCCUGGAUGAGCAUGCAAAGUAUUUAGUUA,0.00414 ± 0.0036
12,UCCUGGUACAGCUUGCUUAGUUUUUAGUUA,0.00346 ± 0.003
13,UCCUGGAUGUCCUUGCAUAGUAUUUAGAUA,0.00461 ± 0.0029
14,UCCUGGUAGUGCUUGCAUAGUAUUUAGUAA,0.00326 ± 0.0024
15,UCCUGGUACAGGUUGGAUAGUAUUUAGUUA,0.00482 ± 0.0022
16,UCCUGGAUCAGCUAGCAUAGUAAUUAGUUA,0.00458 ± 0.0024
17,UCCUCCUACAGCUAGCUUAGUAUUUAGUUA,0.00997 ± 0.0038
18,UCCUGCUACAGGUUGCAUAGUAUUUUGUUA,0.0057 ± 0.0026
19,UCCUGCUACAGCAUGCAAAGUAUUUAGUUA,0.00845 ± 0.0025
20,UCCUCCUACAGCUUGCAUAGUUAUUUAGUUA,0.00556 ± 0.0031

row,Sequence,pre-steady-state target cleavage rate
1,UCCUGGAACAGCUUGCAGAGUAUUUAGUUA,0.012 ± 0.003
2,UCCUCCUACAGGUUGCAUAGUAUUUAGUAA,0.00547 ± 0.0022
3,UCCUGGAAUAGCUUGCAUAGUAUUUAGUUA,0.0137 ± 0.0037
4,UCCUGCUACAGCGUUGCAUAGUAUUUAGUUA,0.0103 ± 0.0024
5,UCCUCCUACAGGUUGCAUAGUAUUAAGUUA,0.00576 ± 0.0023
6,UCCUGGAUCAGCAUGCAUUGUAUUUAGUUA,0.00421 ± 0.0021
7,UCCUGCUCCAGCUUGCAUAGUAUUUAGUUA,0.0877 ± 0.024
8,UCCUCCUACAGCUUGCAUAGUAUUUAGUUUA,0.145 ± 0.039
9,UCCUCCUACUAGCUUGCAUAGUAUUUAGUUA,0.127 ± 0.035
10,UCCUGAUACAGCUUGCAUAGUAUUUAGUUA,0.0427 ± 0.014
11,UCCUGGAACAGCUUGCAUAGUAUUUAGUCA,0.0042 ± 0.0024
12,UCCUCCUUGUGCUUGCAUAGUAUUUAGUUA,0.0113 ± 0.0034
13,UCCUCCUUCAGCUUGCUUAGUAUUUAGUUA,0.0651 ± 0.022
14,UCCUGGAUGUCCCUGCAUAGUAUUUAGUUA,0.00326 ± 0.0026
15,UCCUCCUACAGCUUCGCAUAGUAUUUAGUUA,0.121 ± 0.032
16,UCCUGGAUGAGCUUGCUUAGUAUUUAGUUA,0.00629 ± 0.0027
17,UCCUGGAACAGGUUGCAUAGUAAUUAGUUA,0.0061 ± 0.0024
18,UCCUGGAACAGCUUGCAUAGUAUUAUAGUUA,0.0399 ± 0.015
19,UCCUGGAACAGCUGUGCAUAGUAUUUAGUUA,0.00999 ± 0.0023
20,UCCUGGAUGAGCUUGCAUAGUAGUUUAGUUA,0.00964 ± 0.0035
